This is an account of results in PubChem BioAssay (EPA / NIEHS).

Records with an inconclusive call do not appear. The source made the active and inactive calls. The calls were made as follows, unless noted: active = hit-call score of the fitted dose curve at least 0.9, where 1 is the maximum; inactive = score below 0.9.

Test [1] in a line: ATG_NFI_CIS: Attagene CIS-FACTORIAL HepG2 Assay for human Nuclear Factor I (NFI) (AID 2282989). The note with it: HepG2 cis-regulatory reporter, NFI response element transcription; actives raise or lower the signal. Summed up: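 HepG2 cells transiently transfected with cis-element-driven multiplexed reporter transcription units, dosed for 24 h. Reporter mRNA quantified by RT-PCR, fluorescent labelling, HpaI digestion and capillary electrophoresis; bidirectional fit versus DMSO baseline.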

Test [2] has as its target Myc proto-oncogene protein (Homo sapiens) (UniProt P01106). The experiment in a line: ATG_Myc_CIS: Attagene CIS-FACTORIAL HepG2 Assay for human Myelocytomatosis (Myc) Proto-Oncogene Transcription Factor (AID 2282990). The conditions noted are these: HepG2, Attagene cis-reporter transcription factor activity; actives raise or lower the signal. Summed up: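 Read-out: fluorescent reporter mRNA fragments resolved by capillary electrophoresis after RT-PCR. Human HepG2 liver cells carried transfected cis-element reporter units and were dosed for 24 h. Gain or loss of signal fitted relative to DMSO baseline.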

The nature of test [3]: ATG_NF_kB_CIS: Attagene CIS-FACTORIAL HepG2 Assay for human Nuclear Factor Kappa B (NF-kB) (AID 2282991). The conditions noted are these: HepG2 Attagene cis-factorial NF-kB reporter mRNA; actives raise or lower the signal. A digest of the protocol: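 DMSO served as negative control and baseline for bidirectional curve fitting. Transiently transfected HepG2 cells were dosed for 24 h, then reporter transcripts were measured by RT-PCR with capillary electrophoresis detection.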

The nature of test [4]: ATG_Oct_MLP_CIS: Attagene CIS-FACTORIAL HepG2 Assay for human Octamer-Binding Transcription Factor (Oct) (AID 2282993). The conditions noted are these: HepG2 Attagene cis-factorial Oct reporter, mRNA; actives raise or lower the signal. Summed up:
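HepG2 cells transiently transfected with cis-promoter-driven multiplexed reporter transcription units, dosed for 24 h. Reporter mRNA quantified by RT-PCR, fluorescent labelling, HpaI digestion and capillary electrophoresis; bidirectional fits versus DMSO baseline.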

Test [5] has as its target Cellular tumor antigen p53 (Homo sapiens) (UniProt P04637). The experiment in a line: ATG_p53_CIS: Attagene CIS-FACTORIAL HepG2 Assay for human p53 Transcription Factor (AID 2282994). The note with it: HepG2 p53 cis-element reporter, Attagene mRNA; actives raise or lower the signal. A digest of the protocol:
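Endogenous p53 activity read in transiently transfected HepG2 from a cis-element-driven reporter transcript after 24 h exposure. RNA reverse-transcribed, PCR-amplified, fluorescently labelled and sized by capillary electrophoresis; gain or loss fitted against DMSO baseline.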

In test [6] the target is human Peroxisome Proliferator-activated Receptor alpha (PPARa), PPARA (gene 5465) (UniProt Q07869). The experiment in a line: ATG_PPARa_TRANS: Attagene TRANS-FACTORIAL HepG2 Assay for human Peroxisome Proliferator-activated Receptor alpha (PPARa) (AID 2283001; active = hit-call score of the fitted dose curve at least 0.9, where 1 is the maximum;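 as to AC50: potency for gain of reporter signal over DMSO so agonist or activator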). Summed up:
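HepG2, transient MRTU transfection, 24 h treatment. RT-PCR → FAM labelling → capillary electrophoresis. Fit vs DMSO, positive direction.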

The target in test [7] is human Peroxisome Proliferator-activated Receptor delta (PPARd), PPARD (gene 5467) (UniProt Q03181). Nature of the test: ATG_PPARd_TRANS: Attagene TRANS-FACTORIAL HepG2 Assay for human Peroxisome Proliferator-activated Receptor delta (PPARd) (AID 2283002; active = hit-call score of the fitted dose curve at least 0.9, where 1 is the maximum). Summed up: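 Read-out: reporter mRNA induction, quantified by fluorescent RT-PCR products resolved by capillary electrophoresis. Human HepG2 liver cells carried transiently transfected Gal4-UAS reporter constructs with chimeric NR-Gal4 fusions. Cells were dosed for 24 h; DMSO served as baseline.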

The target in test [8] is Peroxisome proliferator-activated receptor gamma (Homo sapiens) (UniProt P37231). The experiment in a line: ATG_PPARg_TRANS: Attagene TRANS-FACTORIAL HepG2 Assay for human Peroxisome Proliferator-activated Receptor-gamma (PPARg) (AID 2283007; active = hit-call score of the fitted dose curve at least 0.9, where 1 is the maximum). Summed up:
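Chimeric NR-Gal4 transactivation is measured in transiently transfected HepG2 cells by reporter mRNA induction at 24 h. Detection uses RT-PCR with fluorescent labelling and capillary electrophoresis; DMSO defines baseline.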

Test [9] has as its target Nuclear receptor subfamily 1 group I member 2 (Homo sapiens) (UniProt O75469). Nature of the test: ATG_PXR_TRANS: Attagene TRANS-FACTORIAL HepG2 Assay for human Pregnane X Receptor (PXR) (AID 2283008; active = hit-call score of the fitted dose curve at least 0.9, where 1 is the maximum). Summed up:
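Transactivation by exogenous PXR–GAL4 fusion measured as reporter transcript induction after 24 h compound treatment of transfected human HepG2 cells. Read-out via RT-PCR and capillary electrophoresis of labelled fragments, fitted upward relative to DMSO.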

The target in test [10] is human RAR-related Orphan Receptor beta (RORb), RORB (gene 6096) (UniProt Q92753). The experiment in a line: ATG_RORb_TRANS: Attagene TRANS-FACTORIAL HepG2 Assay for human RAR-related Orphan Receptor beta (RORb) (AID 2283010; active = hit-call score of the fitted dose curve at least 0.9, where 1 is the maximum). A digest of the protocol:
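Read-out is reporter mRNA induction, quantified by RT-PCR with fluorescent capillary electrophoresis, 24 h post-dose in transiently transfected HepG2 expressing exogenous NR-Gal4 chimera. Activity fitted upward versus DMSO.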

The target of test [11] is Retinoic acid receptor alpha (Homo sapiens) (UniProt P10276). The experiment in a line: ATG_RARa_TRANS: Attagene TRANS-FACTORIAL HepG2 Assay for human Retinoic Acid Receptor alpha (RARa) (AID 2283005; active = hit-call score of the fitted dose curve at least 0.9, where 1 is the maximum). Summed up: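 HepG2 transiently transfected with multiplex GAL4-UAS reporter units including a human RARa–GAL4 chimera; 24 h compound exposure. Reporter mRNA quantified by RT-PCR, 6-FAM labeling and capillary electrophoresis; gain of signal versus DMSO.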

Test [12] has as its target human Retinoic Acid Receptor gamma (RARg), RARG (gene 5916) (UniProt P13631). Nature of the test: ATG_RARg_TRANS: Attagene TRANS-FACTORIAL HepG2 Assay for human Retinoic Acid Receptor gamma (RARg) (AID 2283009; active = hit-call score of the fitted dose curve at least 0.9, where 1 is the maximum). Summed up: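 Transactivation of exogenous RARg-Gal4 fusion measured as reporter transcript induction after 24 h in transfected HepG2 cells. RNA reverse-transcribed, amplified, fluorescently labeled and resolved by capillary electrophoresis; increase relative to DMSO.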

The nature of test [13]: ATG_NRF2_ARE_CIS: Attagene CIS-FACTORIAL HepG2 Assay for human Nuclear Factor Erythroid 2 Related Factor 2 (NFR2) response to Antioxidant Response Elements (ARE) (AID 2282992). The conditions noted are these: HepG2 Attagene ARE/NRF2 reporter, transcription factor activity; actives raise or lower the signal. A digest of the protocol: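 Endogenous transcription factor activity read out as reporter transcript levels (RT-PCR plus capillary electrophoresis, fluorescence) in transiently transfected HepG2 cells. Measured at 24 h after dosing; gain or loss of signal fitted versus DMSO.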

A short description of test [14]: BSK_3C_TissueFactor: BioMAP Diversity Plus: 3C Assay for Tissue Factor Biomarker Activity (AID 2282997). The conditions noted are these: BioMAP 3C HUVEC, tissue factor biomarker readout; actives raise or lower the signal. Summed up: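 Tissue Factor measured by ELISA, 24 h after treatment of primary HUVEC in the BioMAP 3C setting.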
Test [15] in a line: BSK_3C_uPAR: BioMAP Diversity Plus: 3C Assay for Urokinase-type plasminogen activator receptor (uPAR) Biomarker Activity (AID 2282998). The conditions noted are these: BioMAP 3C HUVEC, uPAR biomarker ELISA; actives raise or lower the signal. A digest of the protocol:
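Human umbilical vein endothelial primary cells were exposed to test chemical for 24 h. Cell-surface uPAR was then quantified by ELISA, and responses were fitted bidirectionally against DMSO as negative control and baseline.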

Test [16] is described as follows: BSK_3C_VCAM1: BioMAP Diversity Plus: 3C Assay for Vascular cell adhesion molecule 1 (VCAM1) Biomarker Activity (AID 2282999). The conditions noted are these: BioMAP 3C HUVEC, VCAM1 ELISA, cytokine-stimulated; actives raise or lower the signal. A digest of the protocol:
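HUVEC primary cells, 24 h compound exposure; VCAM-1 by ELISA; gain/loss of signal fitted bidirectionally vs DMSO baseline.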

A short description of test [17]: BSK_4H_Eotaxin3: BioMAP Diversity Plus: 4H Assay for Eotaxin 3 Biomarker Activity (AID 2283000).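 Also: CCL26 protein level quantified by ELISA in parallel with SRB cytotoxicity check.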 The note with it: primary human endothelial cells (HUVEC); actives raise or lower the signal. A digest of the protocol:
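Eotaxin-3 (CCL26) levels were measured by ELISA in HUVEC primary cultures 24 h post-dosing. Gain or loss of signal was fitted in both directions, with DMSO serving as baseline and negative control.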

Read-out in test [18]: Intercellular Adhesion Molecule 1 (ICAM1), ICAM1 (gene 3383)
The experiment in a line: BSK_3C_ICAM1: BioMAP Diversity Plus: 3C Assay for Intercellular Adhesion Molecule 1 (ICAM1) Biomarker Activity (AID 2283003). The note with it: primary human endothelial cells (HUVEC); actives raise or lower the signal. A digest of the protocol: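 ELISA readout of ICAM1 in human umbilical vein endothelial cells in the 3C system, taken 24 h post-dose. Gain or loss of signal versus DMSO was fitted in both directions, with SRB total-protein staining run in parallel.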

The nature of test [19]: BSK_3C_Proliferation: Cell Proliferation Assessment in the BioMAP Diversity Plus: 3C Assay (AID 2283006).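 As to AC50: potency may reflect either rise or fall in cell number versus DMSO.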 The conditions noted are these: primary human endothelial cells (HUVEC). Summed up:
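Proliferation as total protein: sulforhodamine B (0.1%) stain of TCA-fixed subconfluent human umbilical vein endothelial cells, absorbance 560 nm, 48 h after dosing. Activity fitted in both directions against DMSO baseline.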

Chain of human Peroxisome Proliferator-activated Receptor delta (PPARd), PPARD (gene 5467) (Q03181 whole entry, looked up, the tested form may be a part): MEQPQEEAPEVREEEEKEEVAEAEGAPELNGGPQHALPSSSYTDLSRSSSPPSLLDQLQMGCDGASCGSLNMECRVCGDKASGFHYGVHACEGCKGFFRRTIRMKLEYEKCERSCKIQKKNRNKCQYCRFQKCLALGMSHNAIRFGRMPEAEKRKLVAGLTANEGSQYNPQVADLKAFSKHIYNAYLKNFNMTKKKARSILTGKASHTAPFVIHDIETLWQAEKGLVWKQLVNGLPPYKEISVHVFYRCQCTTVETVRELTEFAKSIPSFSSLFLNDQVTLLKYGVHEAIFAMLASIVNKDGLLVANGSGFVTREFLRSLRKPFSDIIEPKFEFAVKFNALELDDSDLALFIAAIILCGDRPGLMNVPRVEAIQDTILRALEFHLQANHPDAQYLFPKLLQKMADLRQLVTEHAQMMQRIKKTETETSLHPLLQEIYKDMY
Chain of human Retinoic Acid Receptor gamma (RARg), RARG (gene 5916) (P13631 whole entry, looked up, the tested form may be a part): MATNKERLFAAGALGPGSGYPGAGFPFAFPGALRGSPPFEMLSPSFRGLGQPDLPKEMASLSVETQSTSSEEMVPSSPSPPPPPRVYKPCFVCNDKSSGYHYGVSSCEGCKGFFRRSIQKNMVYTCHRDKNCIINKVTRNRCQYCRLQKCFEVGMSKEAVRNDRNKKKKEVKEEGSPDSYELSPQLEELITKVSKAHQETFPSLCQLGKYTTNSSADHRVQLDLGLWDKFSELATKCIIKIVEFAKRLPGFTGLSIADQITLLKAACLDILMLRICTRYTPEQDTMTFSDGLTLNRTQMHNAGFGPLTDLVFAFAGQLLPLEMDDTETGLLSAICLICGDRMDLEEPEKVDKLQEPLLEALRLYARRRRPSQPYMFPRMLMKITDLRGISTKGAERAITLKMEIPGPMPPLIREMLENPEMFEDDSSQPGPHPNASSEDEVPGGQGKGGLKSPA
Chain of human Peroxisome Proliferator-activated Receptor alpha (PPARa), PPARA (gene 5465) (Q07869 whole entry, looked up): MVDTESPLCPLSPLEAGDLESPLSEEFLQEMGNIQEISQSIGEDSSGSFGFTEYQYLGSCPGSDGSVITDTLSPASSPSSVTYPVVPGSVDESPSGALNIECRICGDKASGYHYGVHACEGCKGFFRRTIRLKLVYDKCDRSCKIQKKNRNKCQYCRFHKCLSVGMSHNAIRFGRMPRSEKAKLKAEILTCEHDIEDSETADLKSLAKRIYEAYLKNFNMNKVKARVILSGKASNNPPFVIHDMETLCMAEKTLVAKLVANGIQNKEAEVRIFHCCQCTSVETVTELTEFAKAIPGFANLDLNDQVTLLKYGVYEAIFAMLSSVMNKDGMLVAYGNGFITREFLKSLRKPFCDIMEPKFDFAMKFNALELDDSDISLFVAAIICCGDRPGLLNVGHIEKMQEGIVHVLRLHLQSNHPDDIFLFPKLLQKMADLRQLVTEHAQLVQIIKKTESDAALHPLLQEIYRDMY
Chain of Nuclear receptor subfamily 1 group I member 2 (Homo sapiens) (O75469 whole entry, looked up, the tested form may be a part): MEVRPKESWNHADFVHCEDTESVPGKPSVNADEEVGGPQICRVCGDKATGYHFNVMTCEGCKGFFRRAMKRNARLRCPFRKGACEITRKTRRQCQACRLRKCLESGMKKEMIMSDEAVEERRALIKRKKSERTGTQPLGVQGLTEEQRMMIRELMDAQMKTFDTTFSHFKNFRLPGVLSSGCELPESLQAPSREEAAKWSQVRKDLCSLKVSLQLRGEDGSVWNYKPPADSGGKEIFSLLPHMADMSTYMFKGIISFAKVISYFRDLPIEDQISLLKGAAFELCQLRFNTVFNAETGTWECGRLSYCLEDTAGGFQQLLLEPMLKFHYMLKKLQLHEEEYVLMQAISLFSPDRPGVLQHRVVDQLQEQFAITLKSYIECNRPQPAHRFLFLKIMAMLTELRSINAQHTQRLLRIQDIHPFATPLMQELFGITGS
Chain of Retinoic acid receptor alpha (Homo sapiens) (P10276 whole entry, looked up, the tested form may be a part): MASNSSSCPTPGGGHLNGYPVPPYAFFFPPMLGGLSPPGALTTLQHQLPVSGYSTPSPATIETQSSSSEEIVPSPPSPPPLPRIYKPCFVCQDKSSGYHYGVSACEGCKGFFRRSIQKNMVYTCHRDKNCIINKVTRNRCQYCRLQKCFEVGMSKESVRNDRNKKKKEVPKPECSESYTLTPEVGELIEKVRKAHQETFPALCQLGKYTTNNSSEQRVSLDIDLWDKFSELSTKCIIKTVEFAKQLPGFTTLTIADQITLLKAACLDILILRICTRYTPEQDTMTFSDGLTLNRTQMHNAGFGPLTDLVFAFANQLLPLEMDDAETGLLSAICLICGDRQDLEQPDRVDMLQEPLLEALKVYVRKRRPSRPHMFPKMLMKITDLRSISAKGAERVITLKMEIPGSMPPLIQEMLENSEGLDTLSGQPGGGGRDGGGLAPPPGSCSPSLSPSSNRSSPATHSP
Chain of Cellular tumor antigen p53 (Homo sapiens) (P04637 whole entry, looked up): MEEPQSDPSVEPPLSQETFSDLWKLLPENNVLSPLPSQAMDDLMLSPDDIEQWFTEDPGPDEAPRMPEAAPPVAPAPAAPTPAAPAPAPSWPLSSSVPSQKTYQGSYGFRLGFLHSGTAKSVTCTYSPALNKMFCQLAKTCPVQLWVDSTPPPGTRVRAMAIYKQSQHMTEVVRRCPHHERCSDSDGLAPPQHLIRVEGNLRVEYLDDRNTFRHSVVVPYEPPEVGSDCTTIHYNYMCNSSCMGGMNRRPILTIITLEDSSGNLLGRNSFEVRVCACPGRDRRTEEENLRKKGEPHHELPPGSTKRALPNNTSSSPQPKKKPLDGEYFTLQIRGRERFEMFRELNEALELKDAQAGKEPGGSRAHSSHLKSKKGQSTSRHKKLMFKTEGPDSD
Chain of Peroxisome proliferator-activated receptor gamma (Homo sapiens) (P37231 whole entry, looked up, the tested form may be a part): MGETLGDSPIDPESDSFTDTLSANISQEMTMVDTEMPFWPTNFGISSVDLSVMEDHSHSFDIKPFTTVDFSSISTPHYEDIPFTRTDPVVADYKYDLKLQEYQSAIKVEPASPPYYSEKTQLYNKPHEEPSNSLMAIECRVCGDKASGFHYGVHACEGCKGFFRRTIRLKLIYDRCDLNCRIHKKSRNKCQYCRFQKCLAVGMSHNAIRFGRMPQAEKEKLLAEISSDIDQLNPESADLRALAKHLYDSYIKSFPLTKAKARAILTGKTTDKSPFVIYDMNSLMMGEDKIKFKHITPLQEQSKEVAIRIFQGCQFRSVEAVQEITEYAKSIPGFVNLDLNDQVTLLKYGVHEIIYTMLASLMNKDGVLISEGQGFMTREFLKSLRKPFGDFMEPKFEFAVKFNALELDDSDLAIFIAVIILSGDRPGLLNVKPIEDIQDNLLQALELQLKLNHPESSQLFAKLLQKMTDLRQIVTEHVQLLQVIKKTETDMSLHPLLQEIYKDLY
Chain of Myc proto-oncogene protein (Homo sapiens) (P01106 whole entry, looked up, the tested form may be a part): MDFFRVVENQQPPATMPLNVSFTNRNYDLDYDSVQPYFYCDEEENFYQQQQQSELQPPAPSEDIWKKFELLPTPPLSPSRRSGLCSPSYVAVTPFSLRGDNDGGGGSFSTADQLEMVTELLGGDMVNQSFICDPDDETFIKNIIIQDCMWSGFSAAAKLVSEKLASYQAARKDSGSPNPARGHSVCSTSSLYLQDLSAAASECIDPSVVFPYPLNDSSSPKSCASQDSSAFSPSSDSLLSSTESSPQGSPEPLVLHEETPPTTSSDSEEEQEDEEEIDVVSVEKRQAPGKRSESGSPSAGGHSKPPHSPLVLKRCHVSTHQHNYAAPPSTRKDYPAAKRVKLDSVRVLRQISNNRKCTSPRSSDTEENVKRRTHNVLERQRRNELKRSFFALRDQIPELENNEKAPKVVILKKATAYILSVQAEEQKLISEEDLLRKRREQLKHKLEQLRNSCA
Chain of human RAR-related Orphan Receptor beta (RORb), RORB (gene 6096) (Q92753 whole entry, looked up, the tested form may be a part): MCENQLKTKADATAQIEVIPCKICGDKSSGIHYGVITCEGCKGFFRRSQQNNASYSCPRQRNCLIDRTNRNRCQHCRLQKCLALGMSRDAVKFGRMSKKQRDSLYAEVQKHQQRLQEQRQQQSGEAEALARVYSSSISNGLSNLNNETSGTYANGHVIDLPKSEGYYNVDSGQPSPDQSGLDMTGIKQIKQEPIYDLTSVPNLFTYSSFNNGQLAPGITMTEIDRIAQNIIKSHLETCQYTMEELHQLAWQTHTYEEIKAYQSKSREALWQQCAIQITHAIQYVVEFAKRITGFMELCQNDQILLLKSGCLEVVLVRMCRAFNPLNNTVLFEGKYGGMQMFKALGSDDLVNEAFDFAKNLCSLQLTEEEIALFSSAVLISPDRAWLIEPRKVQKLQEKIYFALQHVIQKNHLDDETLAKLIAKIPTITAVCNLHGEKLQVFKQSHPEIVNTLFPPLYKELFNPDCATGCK

`c1cc[c]([Sb]([c]2ccccc2)[c]2ccccc2)cc1`: the outcome in [1], in test [2], in [3], in test [4], in test [5] and in test [6] was inactive. For the same molecule, the molecule was called inactive in test [7]. The AC50 was 23.5 µM (active) in test [8] and 8.18 µM (active) in test [9].

`CN(N=O)c1ccc([N+](=O)[O-])cc1`: the result in test [1], in test [2], in test [3], in test [4] and in test [6] was inactive. Further, the AC50 in test [8] is 31.9 µM (active).

`BrCC(Br)c1ccccc1` (stereo unspecified): the molecule was called inactive in test [1], in test [2], in test [3], in test [4], in test [5] and in test [6]. In addition, the call in test [8] and in test [10] was inactive.

With `Cc1cc(Cl)ccc1OCCCC(=O)O`, the call in test [1], in test [2], in test [3], in test [4], in test [5] and in test [6] was inactive. Besides, the molecule was called inactive in test [11] and in test [12]. The AC50 in [8] was 61.5 µM (active).

As for `CC(C)(c1ccccc1)c1cc(-n2nc3ccccc3n2)c(O)c(C(C)(C)c2ccccc2)c1`, the result in [1], in test [2], in test [3], in test [4], in test [5] and in test [7] was inactive. Besides, the result in test [9] and in [12] was inactive.

In the case of `C=CC(=O)[O][Sn]([CH2]CCC)([CH2]CCC)[CH2]CCC`, the AC50 was 0.179 µM (active) in [1]; 0.348 µM (active) in test [4]; 0.599 µM (active) in [6]; 0.0934 µM (active) in test [8]; 0.237 µM (active) in test [9]. Besides, the outcome in test [2], in [3], in test [5] and in test [7] was inactive.

As to `COCC(=O)N(c1c(C)cccc1C)[C@H](C)C(=O)OC`, the result in [1], in test [2], in test [13], in test [4], in test [5] and in test [14] was inactive. The outcome in [15], in [16], in [17], in test [6], in test [18] and in test [11] was inactive. The outcome in test [19], in test [8] and in test [12] was inactive.

`O=C(CCl)NCO`: the molecule was called inactive in [1], in test [2], in [3], in [4], in test [5] and in test [14]. Also, the outcome in test [15], in test [16], in test [17], in [7], in test [18] and in [19] was inactive. In addition, the result in test [12] and in test [10] was inactive.

For `Cc1cc(C(C)(C)c2ccc(O)c(C)c2)ccc1O`, the molecule was called inactive in test [1], in [2], in [17], in test [7], in test [18] and in [12]. Also, the AC50 in test [13] was 11.7 µM (active); in test [4], 34.8 µM (active); in test [5], 33.7 µM (active); in [14], 13.6 µM (active); in [15], 10 µM (active); in test [16], 15 µM (active). Moreover, the AC50 in test [19] was 14.3 µM (active); in test [8], 5.48 µM (active); in test [9], 3.26 µM (active).

In the case of `O=S(=O)(F)C(F)(F)C(F)(F)C(F)(F)C(F)(F)F`, the molecule was classed as inactive in test [1], in test [2], in test [3], in test [4], in test [5] and in test [6]. Moreover, the result in [7], in test [8] and in test [9] was inactive.

On to `CCCCCCCCCCBr`, for which the outcome in test [1], in test [2], in [3], in test [4], in [5] and in [6] was inactive. In addition, the outcome in test [11] and in [9] was inactive. For the same molecule, the AC50 in [8] is 19.8 µM (active).
